# A selection: hits, their analogues and other compounds. The true share with any hit is near 4.5%.
# Jurkat NFkB inh: inhibitors of the PMA/ionomycin-induced NF-kB reporter in Jurkat cells. AID 435003. actives 0.53% (n = 330,000). PMA/ionomycin-induced NF-kB luciferase reporter, luminescence. inhibition, % at 4 µM; in the data active = inhibition above about 50%
# Beta cell apopt: blocks beta cell apoptosis. protection from apoptosis, % (no concentration beside the values). actives 0.8% (n = 300,000). INS-1E cytokine-induced death, ATP luminescence, 48 h; percent of positive-control rescue, neutral wells zero. AID 435005;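 active = Every replicate reaches about 75%, or at least half do and their mean reaches it too, limit read from the data; inconclusive = At least half of replicates reach the limit but their mean does not; inactive = Under half of replicates reach the limit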;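 also: 0% = cytokine-treated negative control wells and 100% = positive control rescue; higher means more ATP so stronger rescue from cytokine killing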
# Mdm2 MdmX PPI: human Mdm2/MdmX binding inhibition. O15151+Q00987. SaOS-2 split-luciferase Mdm2/MdmX complementation, luminescence. inhibition, % at 8 µM. actives 3% (n = 330,000). AID 485346;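 active = inhibition of at least 50% at 8 µM in the primary screen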
# 697 NFkB inh: inhibitors of the PMA/ionomycin-induced NF-kB reporter in 697 B cells; 697 B-cell NF-kB luciferase reporter, 16 h; inhibition, % at 4 µM; actives 0.33% (n = 330,000); in the data active = inhibition above about 35%
# Gli-Sufu block: antagonists of Gli-Sufu signaling. Sufu-KO-LIGHT fibroblasts, Gli luciferase reporter luminescence. actives 0.74% (n = 340,000). inhibition, % at 5 µM;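 active = inhibition above about 55%, limit read from the data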;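 also: 0% = DMSO-treated cells and 100% = wells with medium but no cells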
# CSC inhib: cancer stem cell inhibition; AID 2717; cancer stem cell-like cells viability, luminescence; inhibition, % at 7.5 µM; actives 1.1% (n = 300,000); in the data active = inhibition above about 75%; inconclusive = no clear call, values can overlap the other calls; tested in HMLE shEcad cells
# Jurkat NFkB conf: lowers PMA/ionomycin-induced NF-kB signal in Jurkat cells; shares compounds with Jurkat NFkB inh; Jurkat NF-kB luciferase, 16 h; inhibition, % at 4 µM; actives 27% (n = 2,700); AID 435020;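 active = inhibition reaching about 45% at 4 µM in either replicate, limit read from the data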;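 also: plate controls were PMA/ionomycin stimulated DMSO wells for no effect and unstimulated DMSO wells for full effect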
# * = called active by the depositor; ? = inconclusive; . = not tested or not shown.
SMILES,Jurkat NFkB inh,Beta cell apopt,Mdm2 MdmX PPI,697 NFkB inh,Gli-Sufu block,CSC inhib,Jurkat NFkB conf
CCCC(=O)Nc1sc(C)c(C)c1C#N,1,-6,-19,10,20,-20,.
O=C(CCSc1ccc(Cl)cc1)N1CCN(c2ccc(O)cc2)CC1,-15,0,-25,-35,26,106*,.
CCOc1ccc(Cc2c(Cl)nc(SC)nc2N(C)C)cc1,60*,23,45,-70,8,54,27
COc1ccc(N=C2C(=Nc3ccc(OC)cc3)N(c3ccc(OC)cc3)C(=S)N2C(=O)c2ccc(OC)cc2)cc1,-8,3,-18,12,-25,-7,.
Cc1cc2c(cc1C)C(c1cc(Br)ccc1F)CC(=O)N2 (centres undefined),57*,-3,40,-27,-5,172*,16
CCC(CO)Oc1cc(NCc2ccc(Cl)cc2)c2ncn(C(C)C)c2c1 (centres undefined),12,1,7,2,8,.,.
Cc1cc(NC(=O)CSc2nc(C(C)(C)C)nc3ccccc23)no1,57*,2,19,-62,2,8,20
Brc1cccc(-c2nc3cccnc3nc2-c2cccc(Br)c2)c1,2,10,13,-10,7,26,.
Cc1cccc(NS(=O)(=O)c2cccc(C(=O)NCCCN3CCOCC3)c2)c1,-7,.,15,-8,-2,6,.
C=CS(=O)(=O)N(Cc1ccccc1)[C@H](CO)CC(C)C,.,.,.,.,6,.,.
Cc1ccc(O)c(NC(=O)c2cc(-c3ccccc3Cl)on2)c1,51*,-1,-37,-39,8,31,36
Cc1nn(CC(=O)NC2(C)CCS(=O)(=O)C2)c(C)c1S(=O)(=O)N(C)C (centres undefined),57*,-1,4,1,3,-10,14
O=C(O)Cc1ccc(NC(=O)Cc2ccc3ccccc3c2)cc1,0,.,0,-91,3,.,.
CCOc1ccc(Nc2cc(C)nc(-n3nc(C)cc3C)n2)cc1,54*,91*,44,11,39,57,57*
Oc1c(-c2cc(-c3ccco3)[nH]n2)ccc2ccccc12,-156,8,-157,-147,-90,21,-73
O=C1CCC(C(=O)OCC(=O)c2ccccc2)N1 (centres undefined),6,-4,9,7,-5,-8,.
Cc1cc[n+](CCC(=O)O)c2ccccc12,-9,-6,-42,-41,0,.,.
Cc1cc(C)n(CCNC(=O)CC2C(=O)NCCN2Cc2ccccc2C(F)(F)F)n1 (centres undefined),3,-5,-35,9,-2,2,.
O=[N+]([O-])c1cccc(P(=O)(O)c2cccc([N+](=O)[O-])c2)c1,11,-6,13,5,4,2,.
O=C(Nc1ccc2c(c1)OCO2)c1ccc(Cl)cc1Cl,-157,6,-110,-211,-151,0,-65
O=[N+]([O-])c1ccccc1OCc1nc(-c2cccs2)no1,-162,.,-179,-166,-117,.,-121
COc1ccc(OCc2cc(/C=N\NC(=O)c3ccccc3)ccc2OC)cc1,54*,15,50,-25,-2,-4,18
O=C(NCc1ccccc1)c1ccc(NC(=O)C2CCC2)cc1,.,.,.,.,-5,.,.
Cc1cc(NC(=O)CSc2nc(C3CC3)nc3sc(C)c(C)c23)no1,51*,.,34,-55,2,.,7
COC(=O)C1=C(C)N(Cc2ccccc2)C(=NCC(C)C)N[C@H]1c1ccccc1,6,11,30,-9,35,-13,.
SMILES,Jurkat NFkB inh,Beta cell apopt,Mdm2 MdmX PPI,697 NFkB inh,Gli-Sufu block,CSC inhib,Jurkat NFkB conf
CCC(C)[C@H](NS(=O)(=O)c1ccc(C)cc1)C(=O)N1CCC(C(=O)N[C@@H](Cc2ccccc2)C(=O)O)CC1 (some centres undefined),-5,-1,10,1,-4,-7,.
OC(CN1C2=NCCCN2c2ccccc21)c1ccc2c(c1)OCO2 (centres undefined),-5,-2,-26,4,-17,-1,.
C/C(=N\OCc1cccc(C(=O)O)c1)c1ccc(Cl)cc1,62*,3,17,13,-231,8,38
CCc1nnc(NC(=O)CSc2nc(-c3ccccc3)cc(-c3ccc(F)cc3)c2C#N)s1,13,4,15,8,11,-7,.
COc1ccc(CCN2C(=O)C3C4C=CC(C3C2=O)C2C(=O)N(CCc3ccc(OC)c(OC)c3)C(=O)C42)cc1OC (centres undefined),59*,10,8,21,8,-1,56*
Cc1ccc(N=Nc2ccc(O)c3ncccc23)cc1,.,102*,.,.,9,99*,.
COc1ccc2oc(=N)c(C(=O)Nc3ccccc3Cl)cc2c1,-160,20,-91,-196,-94,6,-92
CSc1ccc(/C=C/C(=O)Nc2ccccc2)cc1,-240,1,-74,-110,-160,38,-149
COc1cccc(-c2cc(C(=O)NCC3CCCO3)c3cc(Br)cc(C)c3n2)c1 (centres undefined),-14,9,30,-17,11,2,.
CC(=O)c1cc2c(cc1NC(=O)Cn1nc(-c3ccc(C)cc3)ccc1=O)OCO2,53*,-3,40,-19,19,.,14
Cc1ccc(C(=O)Nc2ncc(Cc3ccc(SC(F)F)cc3)s2)cc1,64*,14,39,-78,37,-23,48*
CCN(CC)CCn1c(=N)n(CC(O)COc2cccc(C)c2)c2ccccc21 (centres undefined),32,24,48,-14,49,2,.
Cc1ccc(Nc2nc(N)c3ccccc3n2)cc1C,-166,37,-216,-248,-3,30,-120
COc1ccc(Nc2nc3cc(C)ccc3cc2C#N)c(OC)c1,65*,1,39,-51,8,50,46
CCOC(=O)C1=C(C)NC2=C(C(=O)CC(c3cccs3)C2)C1c1cccs1 (centres undefined),60*,7,45,-28,0,-8,5
Cc1ccc(SCC(=O)NNC(=O)CCS(=O)(=O)c2ccccc2)cc1,0,4,-8,21,-4,3,.
Oc1ccc(-c2csc(Nc3ncccn3)n2)cc1,-159,-12,-182,-208,-36,14,-59
O=C(Nc1nc2ccc(F)cc2s1)c1cccs1,-192,33,-189,-238,-71,11,-118
O=C(CCc1c[nH]c2ccccc12)OCc1cccc(C(F)(F)F)c1,51*,0,0,-19,4,-6,17
CCc1ccc(/C=N/NC(=O)c2cc(C3CC3)nc3ccccc23)s1,58*,5,41,-23,3,-6,33
COc1cc(NC(=O)c2ccc(Br)cc2)ccc1NC(=O)c1cc2ccccc2o1,11,-6,31,-17,-6,1,.

# Assay outcomes deposited in PubChem by several laboratories.
